# NOMO-1 viab: STK33 inhibitor candidate reducing NOMO-1 cell viability. NOMO-1 AML viability, CellTiter-Glo luminescence, 72 h. 37,000 tested, 7.5% active. AID 2330. inhibition, % (no concentration beside the values); in the data active = inhibition above about 80%; inconclusive = no clear call, values can overlap the other calls
# Hedgehog inh: Sonic Hedgehog pathway inhibition; Shh-LIGHT2 Gli-luciferase reporter, 30 h; inhibition, % (no concentration beside the values); 22,000 tested, 2.1% active; AID 2313;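 active = mean inhibition across valid replicates above about 65%, limit read from the data; inconclusive = mean under the limit, yet half or more replicates past it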;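 also: pathway switched on by Shh-conditioned medium diluted 1 in 25 in low serum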
# MITF inh: blocks MITF activity. AID 2240. inhibition, % (test concentration not listed). TRPM1 promoter luciferase, luminescence, 24 h. 37,000 tested, 0.28% active; in the data active = inhibition above about 85%; inconclusive = no clear call, values can overlap the other calls; inactive = below about 68%;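 also: human melanocyte line stably carrying TRPM1 promoter luciferase reporter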
# A number is an active result; n = inactive; u = inconclusive; x = not tested or not shown. The list is not random: actives were taken first. Their share in the collection is about 7.8%.
SMILES,NOMO-1 viab,Hedgehog inh,MITF inh
C[C@@H]1CN([C@H](C)CO)C(=O)Cc2cc(NS(=O)(=O)c3ccccc3)ccc2O[C@@H]1CN(C)Cc1ccc2c(c1)OCO2,n,n,n
C[C@H]1CN([C@@H](C)CO)C(=O)Cc2cc(NC(=O)Nc3cccc4ccccc34)ccc2O[C@H]1CN(C)Cc1ccncc1,n,n,n
C[C@@H]1CN([C@H](C)CO)C(=O)Cc2cc(NC(=O)Nc3ccccc3)ccc2O[C@H]1CN(C)S(=O)(=O)c1ccccc1,n,x,n
Cc1ccc(S(=O)(=O)N(C)C[C@@H]2Oc3ccc(NC(=O)CCN4CCOCC4)cc3C(=O)N([C@@H](C)CO)C[C@H]2C)cc1,n,n,n
Cc1noc(C)c1NC(=O)N(C)C[C@H]1Oc2ccc(NC(=O)Nc3ccc(F)cc3)cc2C(=O)N([C@H](C)CO)C[C@@H]1C,n,n,n
Cc1ccc(F)cc1NC(=O)CSc1nnc(-c2ccccc2Cl)o1,n,x,n
CO[C@@H]1C=C[C@@]23c4cc5c(cc4CN(CC2O)[C@H]3C1)OCO5 (some centres not stated),113,88,n
CC(C)NC(=O)N(C)C[C@H]1Oc2ccc(NS(=O)(=O)c3cccs3)cc2CC(=O)N([C@@H](C)CO)C[C@@H]1C,n,n,n
COC(=O)c1ccc(NC(=O)CCC(=O)c2ccc(F)cc2)cc1,n,x,n
O=C(/C=C/c1ccccc1)c1ccc(O)cc1,105.5,n,n
CC(C)CC(NS(=O)(=O)c1cccc2nsnc12)C(=O)O (configuration not stated),n,x,n
C[C@H](CO)N1C[C@H](C)[C@H](CN(C)C(=O)Nc2ccc(C(F)(F)F)cc2)Oc2ccc(NC(=O)CCN3CCOCC3)cc2CC1=O,n,n,n
O=C(NCCCN1CCOCC1)c1cccc([N+](=O)[O-])c1,n,x,n
O=C(CSc1nc(-c2ccccc2)cc(=O)[nH]1)Nc1cc(C(F)(F)F)ccc1Cl,n,x,n
C[C@@H]1CCCCO[C@@H](CN(C)C(=O)Nc2cccc3ccccc23)[C@@H](C)CN([C@H](C)CO)C(=O)c2cc(NC(=O)CCCCCC(=O)Nc3ccccc3N)ccc2O1,u,x,n
C[C@@H]1CN([C@H](C)CO)C(=O)c2cc(N(C)C)ccc2O[C@H]1CN(C)Cc1ccc(-c2ccccc2)cc1,n,n,n
CC(C)NC(=O)Nc1cccc2c1O[C@H](CN(C)Cc1ccc(Oc3ccccc3)cc1)[C@H](C)CN([C@@H](C)CO)C2=O,n,n,n
C[C@H]1CN([C@@H](C)CO)C(=O)c2cccc(NC(=O)NC3CCCCC3)c2O[C@H]1CN(C)S(=O)(=O)c1ccc(F)cc1,n,103.3,n
CCOC(=O)c1nc2c(o1)NC(N)=C(C#N)C2c1ccc(Cl)cc1 (configuration not stated),95,n,n
CNC(=O)Nc1cccc(-c2cc(-c3c(Cl)cccc3Cl)no2)c1,n,n,n
Cc1noc(C)c1NC(=O)Nc1ccc2c(c1)CC(=O)N([C@@H](C)CO)C[C@H](C)[C@H](CN(C)Cc1ccc(-c3ccccc3)cc1)O2,98.7,n,n
COc1ccc(S(=O)(=O)Nc2cccc3c2O[C@H](CN(C)S(=O)(=O)c2ccccc2)[C@H](C)CN([C@H](C)CO)C3=O)cc1,n,n,n
C[C@@H]1CN([C@@H](C)CO)C(=O)c2cc(NC(=O)CCC(F)(F)F)ccc2O[C@@H]1CN(C)Cc1ccc(Cl)c(Cl)c1,93.2,x,n
C[C@@H]1CN([C@H](C)CO)C(=O)Cc2cc(NC(=O)NC3CCCCC3)ccc2O[C@@H]1CN(C)C(=O)Nc1cccc2ccccc12,n,u,n
C[C@H](CO)N1C[C@H](C)[C@@H](CN(C)Cc2ccc(-c3ccccc3)cc2)Oc2c(NC(=O)CCCCCC(=O)Nc3ccccc3N)cccc2C1=O,125.0,x,n
SMILES,NOMO-1 viab,Hedgehog inh,MITF inh
C[C@H](CO)N1C[C@H](C)[C@@H](CN(C)CC2CCCCC2)Oc2ccc(NC(=O)Cc3cn(C)c4ccccc34)cc2C1=O,n,n,n
COc1ccccc1NC(=O)CN1C(=O)c2cccc3cccc(c23)C1=O,n,x,n
CSc1ncc(Cl)c(C(=O)Nc2sc3c(c2C(=O)NCCc2ccccc2)CCC3)n1,n,x,n
CCCCC[C@H](O)/C=C/[C@H]1C=CC(=O)[C@@H]1C/C=C\CCCC(=O)O,n,n,n
C[C@@H]1CN([C@H](C)CO)C(=O)Cc2cc(NS(=O)(=O)c3ccccc3)ccc2O[C@@H]1CN(C)S(=O)(=O)c1cn(C)cn1,n,n,n
COc1ccc(NC(=O)Nc2ccc3c(c2)C(=O)N([C@H](C)CO)C[C@H](C)[C@H](CN(C)Cc2ccc(Cl)c(Cl)c2)O3)cc1,108.9,n,n
Cn1c(SCC(=O)Nc2ccc(Cl)cc2)nc2sc3c(c2c1=O)CCCC3,n,x,n
C[C@@H]1CN([C@@H](C)CO)C(=O)c2cccc(NC(=O)Nc3ccc(F)cc3)c2O[C@@H]1CN(C)S(=O)(=O)c1ccc(Cl)cc1,82,n,n
C[C@H](CO)N1C[C@H](C)[C@H](CN(C)Cc2ccc(Cl)c(Cl)c2)Oc2ccc(NC(=O)Nc3ccccc3)cc2C1=O,113.4,n,n
C[C@H]1CN([C@@H](C)CO)C(=O)Cc2cc(NC(=O)C3CCCCC3)ccc2O[C@H]1CN(C)C,n,n,n
O=C(CSc1nc2sc3c(c2c(=O)n1-c1ccccc1)CCCC3)Nc1ccccc1,n,x,n
C[C@H](CO)N1C[C@H](C)[C@@H](CN(C)Cc2ccc(Cl)c(Cl)c2)Oc2ccc(NC(=O)Nc3ccc(F)cc3)cc2C1=O,n,x,n
CCCn1nnc(NC(=O)C(C)Oc2ccc(Cl)cc2Cl)n1 (configuration not stated),n,x,n
C[C@@H]1CN([C@@H](C)CO)C(=O)c2cccc(NC(=O)C3CCCCC3)c2O[C@H]1CN(C)C(=O)Nc1ccccc1,n,n,n
O=C(O)c1ccc2ccccc2c1Br,n,n,n
C[C@@H]1CN([C@@H](C)CO)C(=O)Cc2cc(NC(=O)Nc3ccc(C(F)(F)F)cc3)ccc2O[C@@H]1CN(C)C(=O)Nc1ccc(C(F)(F)F)cc1,114,n,n
Cc1cccc(NC(=O)c2ccc(OC(C)C(=O)Nc3ccc(Br)cc3)cc2)c1C (configuration not stated),115,x,n
C[C@@H]1CN([C@H](C)CO)C(=O)c2cccc(NC(=O)Nc3ccc(C(F)(F)F)cc3)c2O[C@H]1CN(C)Cc1ccc(Oc2ccccc2)cc1,n,n,n
CCOC(=O)C(C)Oc1ccc2c(-c3ccccc3)cc(=O)oc2c1 (configuration not stated),109.0,n,n
C=CC(C)(C)c1c2c(c(O)c3c(=O)c4ccc(O)c(O)c4oc13)C=CC(C)(C)O2,106.7,93.1,u
CCC(Sc1nnc2c(n1)[nH]c1ccccc12)C(=O)N1c2ccccc2Sc2ccccc21 (configuration not stated),n,x,n
Cc1noc(C)c1NC(=O)Nc1ccc2c(c1)CC(=O)N([C@@H](C)CO)C[C@H](C)[C@H](CN(C)Cc1ccc(C(=O)Nc3ccccc3N)cc1)O2,88,x,n
C[C@H]1CN([C@@H](C)CO)C(=O)Cc2cc(N(C)C)ccc2O[C@H]1CN(C)CC1CC1,n,n,n
C[C@@H]1CN([C@H](C)CO)C(=O)c2cccc(NC(=O)NC3CCCCC3)c2O[C@@H]1CN(C)S(C)(=O)=O,n,n,n
CCOC(=O)CSc1n[nH]c(CN2c3ccccc3Sc3ccccc32)n1,117,u,n
CNC(=O)[C@H]1O[C@@H](n2cnc3c(NCc4cccc(I)c4)ncnc32)C(O)[C@H]1O (some centres not stated),n,n,n
CC(Sc1cccc2cccc(C(=O)O)c12)C(=O)O (configuration not stated),n,x,n
C[C@H](CO)N1C[C@H](C)[C@H](CN(C)S(C)(=O)=O)Oc2ccc(NC(=O)Nc3ccc(C(F)(F)F)cc3)cc2CC1=O,98.5,x,n

# Compound activity as filed in PubChem BioAssay.
